# Screens from PubChem BioAssay.
# An excerpt weighted towards active compounds, which were near 3.2% of everything screened.
# MsrA inh – inhibitors of bovine MsrA; purified bovine MsrA, absorbance read-out; inhibition, % at 15.5 µM; actives 0.75% (n = 360,000); in the data active = inhibition above about 4.5%;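 note: 0% = vehicle wells with enzyme and 100% = reference inhibitor wells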
# rCAG RNA binder – r(CAG) repeat RNA binding; TO-PRO-1 dye displacement fluorescence; inhibition, % at 3 µM; actives 1.3% (n = 370,000);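 active = inhibition above the plate cutoff, the mean of all test compounds on that plate plus 3 SD, cut at about 35% in these data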;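 note: 0% = DMSO alone and 100% = 100 µM mitoxantrone as full dye displacement; higher means more dye released from RNA so lower well fluorescence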
# sPLA2-III inh – Blocks human group III sPLA2 activity. Q9NZ20. QFRET BODIPY PC-A2 liposome hydrolysis, fluorescence. inhibition, % at 12.2 µM. actives 0.56% (n = 370,000). AID 743126;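 active = inhibition above mean plus 3 SD of compounds lying within the high and low control bounds, cut at about 19% in these data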;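 note: 0% = median of test compound wells and 100% = no enzyme DMSO wells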
# Target sequence (Q9NZ20 whole entry, looked up): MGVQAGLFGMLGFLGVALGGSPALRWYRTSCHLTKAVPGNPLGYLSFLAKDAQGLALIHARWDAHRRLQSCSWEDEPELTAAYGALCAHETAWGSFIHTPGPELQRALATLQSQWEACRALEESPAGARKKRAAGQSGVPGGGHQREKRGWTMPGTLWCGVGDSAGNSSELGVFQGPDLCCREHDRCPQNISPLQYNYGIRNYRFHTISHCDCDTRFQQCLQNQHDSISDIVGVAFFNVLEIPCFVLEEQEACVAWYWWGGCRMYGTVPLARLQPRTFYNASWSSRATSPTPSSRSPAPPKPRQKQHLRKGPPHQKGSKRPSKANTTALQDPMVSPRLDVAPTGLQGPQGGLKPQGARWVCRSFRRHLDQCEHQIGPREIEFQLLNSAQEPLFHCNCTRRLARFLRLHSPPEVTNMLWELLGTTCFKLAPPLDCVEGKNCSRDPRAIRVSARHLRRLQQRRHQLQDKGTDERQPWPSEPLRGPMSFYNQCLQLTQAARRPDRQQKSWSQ
# PG9 Ab binder – PG9 antibody binding by small molecule | TR-FRET gp120-PG9 antibody binding | inhibition, % at 6.7 µM | actives 0.43% (n = 360,000); in the data active = inhibition above about 8.5%
# MsrA act – bovine methionine sulfoxide reductase A activation; purified bovine MsrA, absorbance read-out; activation, % at 10.6 µM; actives 0.3% (n = 360,000); AID 602163; in the data active = activation above about 7.5%;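 note: 0% = vehicle and 100% = reference activator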
# rCAG bind conf – r(CAG) RNA repeat binding, confirmation. actives 70% (n = 4,300). AID 652065. TO-PRO-1 dye displacement fluorescence. inhibition, % at 3 µM. shares compounds with rCAG RNA binder;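 active = inhibition above a per-plate cutoff, the mean inhibition of sample wells plus 3 SD, cut at about 35% in these data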;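 note: loss of TO-PRO-1 fluorescence as compound displaces dye from 1x1 AA loop RNA; 0% = DMSO only wells and 100% = 100 µM mitoxantrone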
# dCAG dye counter – DNA CAG dye complex inhibition counter-screen | shares compounds with rCAG RNA binder | d(CAG) DNA oligo TO-PRO-1 dye displacement, fluorescence | inhibition, % at 3 µM | actives 94% (n = 4,300) | AID 652068;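 active = inhibition above its plate's cutoff, the mean test-well inhibition plus 3 SD, cut at about 4.8% in these data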;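 note: 0% = DNA dye mix with DMSO and 100% = 100 µM mitoxantrone; hits displace the dye from DNA and so lower well fluorescence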
# sPLA2 confirm – human GIII-sPLA2 inhibition, confirmation; shares compounds with sPLA2-III inh; AID 743280; recombinant hGIII-sPLA2, BODIPY PC-A2 QFRET fluorescence; actives 34% (n = 2,000); inhibition, % at 12.2 µM;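 active = mean inhibition across triplicates above the hit cutoff set in the earlier primary screen, cut at about 19% in these data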;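 note: 0% = enzyme with DMSO and 100% = DMSO wells lacking enzyme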
# 535nm interf – 535nm fluorescence interference, HGIII-sPLA2 counter-screen | AID 743282 | actives 8.5% (n = 2,000) | inhibition, % at 12.2 µM | BODIPY FL product fluorescence interference, QFRET | shares compounds with sPLA2-III inh;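 active = average inhibition above the solvent-only control mean plus 3 SD, cut at about 6% in these data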;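 note: 0% = DMSO with substrate plus product and 100% = DMSO with substrate alone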
# * marks the source's active call; other numbers are inactive results; x = no result shown; ! = repeats disagree.
SMILES,MsrA inh,rCAG RNA binder,sPLA2-III inh,PG9 Ab binder,MsrA act,sPLA2 confirm,535nm interf,others
COc1ccc2nc(NC(=O)CCN3C(=S)NC(C)(C)CC3C)sc2c1 (stereo not given),0,-2,26*,1,-5,24*,-11,
Cc1ccc(NC(=O)c2cccc3c2-c2ccccc2C3=O)c(C)c1,x,7,3,x,x,x,x,
NC(c1csc(Nc2ccc(C(=O)NCCCO)cn2)n1)C1CCCCC1 (stereo not given),2,6,23*,-3,-4,7,-19,
COc1cc2c(cc1OC)C(c1ccccc1)N(C(=O)c1ccco1)CC2 (stereo not given),1,2,7,0,-1,x,x,
COc1cccc(/C=N/NC(=O)c2cnccn2)c1O,3,-2,5,-1,0,x,x,
CCOc1ccccc1Oc1nc(-c2ccccc2O)nc2ccccc12,1,0,20*,2,-1,-15,-2,
C#CCNC(=O)C[C@@H]1C[C@]2(C(=O)OCC)CCC3=C2N(CCC3)C1=O,x,1,5,x,x,x,x,
CC(C)(C)c1ccccc1NC(=O)Nc1nc(C(N)c2ccccc2Cl)cs1 (stereo not given),-1,12,20*,0,-10,10,-3,
CC1=NN(c2nc(-c3ccc(C)cc3)cs2)C(=O)C1N=Nc1ccccc1O (stereo not given),-1,25,-8,-1,2,x,x,
Cn1cccc1/C=C(\C#N)c1ccccc1,4,-2,-6,-1,-4,x,x,
COc1ccc(NC(=S)NNC(=O)C2CC2c2ccc(C)cc2)cc1 (stereo not given),0,3,21*,0,-3,22*,-1,
CCCOc1ccc(/C=N/NC(=S)Nc2ccccc2[N+](=O)[O-])c(O)c1,0,49*,37*,1,x,56*,12*,rCAG bind conf=45*;dCAG dye counter=20*
CCOC(=O)[C@H](CCc1ccccc1)N[C@@H](C)C(=O)N1Cc2cc(OC)c(OC)cc2C[C@H]1C(=O)O,x,6,5,x,x,x,x,
S=c1[nH]c(-c2ccccc2)cn1/N=C/c1cccs1,1,5,24*,1,0,38*,12*,
O=C(OC12CCCN(C1)/C(=C/c1ccc(Cl)cc1)C2)c1ccc(F)cc1 (stereo not given),x,7,-4,x,x,x,x,
O=S(=O)(O)c1cc(Cl)cc(N=Nc2ccc(O)cc2O)c1O,1,91*,49*,-17,-9,-38,-15,rCAG bind conf=67*;dCAG dye counter=31*
COc1cccc(C(O)c2cnc(C(C)C)n2C)c1OC (stereo not given),-1,-2,-2,-1,-7,x,x,
C=CCN1[C@H](C)COc2cc(F)ccc2S1(=O)=O,x,-2,4,x,x,x,x,
N#Cc1c(SCC(N)=O)nsc1SCc1ccc(Cl)cc1,0,4,30*,0,-1,9,-10,
COc1ccccc1Nc1nc(-c2c(C)[nH]c3ccccc23)cs1,1,23,20*,3,1,20*,9.8*,
Cc1ccc(O)c(N=Cc2cc(Cc3ccccc3)cc([N+](=O)[O-])c2O)c1,2,46*,25*,-5,-5,23*,7.8*,rCAG bind conf=27;dCAG dye counter=16*
CCOc1ccc(/C=N/NC(=O)C(=O)NCc2ccco2)cc1,2,-1,20*,2,-6,-6,-3,
O=C(CSc1nnc(-c2ccccc2)n1-c1ccc(Cl)cc1)c1ccc(Cl)cc1,x,6,-2,x,x,x,x,
COCCCNC(=O)CN1C(=O)CSc2ncccc21,1,-2,19*,0,-2,1,-6,
CCCOC(=O)c1cc(-c2ccc(/C=C3/C(=O)N(C)C(=O)C(C#N)=C3C)o2)ccc1Cl,x,x,x,x,-3,x,x,
SMILES,MsrA inh,rCAG RNA binder,sPLA2-III inh,PG9 Ab binder,MsrA act,sPLA2 confirm,535nm interf,others
COc1ccc(-n2c(O)c(/C=N/Nc3nc(C)cc(C)n3)c3ccccc3c2=O)cc1OC,1,4,-7,-4,-9,x,x,
CN(C)S(=O)(=O)c1cccc(NC(=S)NNC(=O)c2cc3ccccc3cc2O)c1,1,87*,37*,0,1,36*,13*,rCAG bind conf=86*;dCAG dye counter=56*
COc1ccccc1NC(=O)O[C@@H]1CC[C@@]23CCCN2C(=O)CCC[C@H]3C1,x,x,3,x,x,x,x,
NCCN1CCN(S(=O)(=O)c2ccc3c(c2)CCN3C(=O)C2CCC2)CC1,x,1,2,x,x,x,x,
O=C(c1cc(O)c(O)c([N+](=O)[O-])c1)c1ccccc1F,3,35*,29*,-1,-11,15,3,rCAG bind conf=35*;dCAG dye counter=6.4*
NS(=O)(=O)c1ccc(F)c(C(=O)O)c1,0,-1,26*,0,-4,4,-6,
O=C(CSc1nc2ccccc2o1)Nc1nc(-c2ccccc2)cs1,0,9,-6,0,-1,x,x,
CCc1nnc(NS(=O)(=O)c2ccc(NC(=O)c3ccccc3C)cc2)s1,-2,23,-23,-2,-6,x,x,
CCn1c(C)nc2cc(C(=O)NNC(=S)Nc3ccc(C)cc3)ccc21,1,6,20*,0,-3,27*,1,
Cc1ccc(C(=O)NC(=S)Nc2c(C)ccc3nsnc23)cc1,0,-2,23*,-4,-4,13,-7,
C#CCN1CC(N(C)CCOC(=O)c2cc(C)cc(C)c2)CS1(=O)=O (stereo not given),x,-2,1,x,x,x,x,
CCc1ccc(NC2=CC(=O)CC(C)(C)C2)cc1,1,-3,0,-4,-6,x,x,
O=C(CSCc1c(F)cccc1Cl)NNC(=S)NC1CCCCC1,-1,3,21*,-1,-2,11,2,
COc1ccc(/C=C/C(=O)NC(=S)Nc2ccc(C(=O)O)cc2)cc1,2,10,20*,-2,-3,3,-6,
COc1ccc2c(c1)oc(=O)c1ccccc12,1,7,-3,1,-1,x,x,
NS(=O)(=O)c1ccc(N=Nc2c(O)c(C(=O)O)cc3ccccc23)cc1,2,46*,33*,-7,-1,25*,-2,rCAG bind conf=48*;dCAG dye counter=26*
O=[N+]([O-])c1ccc(O)c(/C=N/NC(=S)Nc2ccc(Cl)cc2Cl)c1,1,46*,40*,0,-4,31*,20*,rCAG bind conf=89*;dCAG dye counter=64*
C/C(=N/Nc1cc(-c2ccccc2)nc(-c2ccccc2)n1)c1ccc(O)cc1,1,17,-4,-1,-2,x,x,
